Results taken from the supplement of paper PMC9262897, “Low-cost anti-mycobacterial drug discovery using engineered E. coli” (Nature Communications, 2022).
Where a name gives a salt, the structure may show the parent alone. ± gives the standard deviation of the averaged measurements.

system: E. coli TESEC Mtb DapB; assay: growth (OD600 after 10 h); higher = more growth (less inhibition); details: arabinose induction (level): High; compound 0.1 mM; raw OD600 reference: median of DMSO wells […], cell-free background 0.041
Description: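 TESEC E. coli strains in which the native enzyme is deleted and replaced by arabinose-inducible Mtb Asd, DapB, CysH or TrpD, each grown in its selective medium. Strains were screened against the Prestwick library at 0.1 mM and 1% DMSO in 384-well format at low and high arabinose induction. Growth is read as OD600 after 10 h in triplicate.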

SMILES | growth
O=P1(N(CCCl)CCCl)NCCCO1 (stereo not given) [Cyclophosphamide] | 0.205 ± 0.019
CCC(=O)O[C@H]1CC[C@H]2[C@@H]3CCC4=CC(=O)CC[C@]4(C)[C@H]3CC[C@]12C [Testosterone propionate] | 0.214 ± 0.0086
C#C[C@]1(O)CC[C@H]2[C@@H]3CCC4=CC(=O)CC[C@]4(C)[C@H]3CC[C@@]21C [Ethisterone] | 0.179 ± 0.0098
C=C1CC[C@@]2(O)[C@H]3Cc4ccc(O)c5c4[C@@]2(CCN3CC2CC2)[C@H]1O5 [Nalmefene hydrochloride] | 0.194 ± 0.028
CN1C[C@H](C(=O)N[C@]2(C)O[C@@]3(O)[C@@H]4CCCN4C(=O)[C@H](Cc4ccccc4)N3C2=O)C[C@@H]2c3cccc4[nH]cc(c34)C[C@H]21 [Dihydroergotamine tartrate] | 0.119 ± 0.018
C=CC[C@]1(O)CC[C@H]2[C@@H]3CCC4=CC(=O)CCC4=C3C=C[C@@]21C [Altrenogest] | 0.148 ± 0.002
C[N+]1(C)CCOC(O)(c2ccc(-c3ccc(C4(O)C[N+](C)(C)CCO4)cc3)cc2)C1 (stereo not given) [Hemicholinium bromide] | 0.21 ± 0.012
C[C@]12CC[C@@H](O)C[C@@H]1CC[C@@H]1[C@@H]2CC[C@]2(C)C(=O)CC[C@@H]12 [Androsterone] | 0.141 ± 0.013
CC(C)C[C@H](CN)CC(=O)O [Pregabalin] | 0.201 ± 0.0072
S=C(NC1CCCCC1)N1CCC(c2cnc[nH]2)CC1 [Thioperamide maleate] | 0.201 ± 0.015
CC[C@@]1([C@@H]2O[C@@H]([C@H]3O[C@@](O)(CO)[C@H](C)C[C@@H]3C)C[C@@H]2C)CC[C@H]([C@]2(C)CC[C@]3(C[C@H](O)[C@@H](C)[C@@H]([C@@H](C)[C@@H](OC)[C@H](C)C(=O)O)O3)O2)O1 [Monensin sodium salt] | 0.162 ± 0.01
CCN(CC)C(C)C(=O)c1ccccc1 (stereo not given) [Amfepramone hydrochloride] | 0.202 ± 0.018
CN(C)C(=O)Oc1ccc[n+](C)c1 [Pyridostigmine iodide] | 0.195 ± 0.017
NC(=O)OCCCc1ccccc1 [Phenprobamate] | 0.197 ± 0.023
CC(Cc1ccc(O)cc1)NCC(O)c1cc(O)cc(O)c1 (stereo not given) [Fenoterol hydrobromide] | 0.201 ± 0.017
NCCCNCCSP(=O)(O)O [Amifostine] | 0.196 ± 0.0064
CCN(C)C(=O)Oc1cccc([C@H](C)N(C)C)c1 [Rivastigmine] | 0.188 ± 0.01
NCC(CC(=O)O)c1ccc(Cl)cc1 (racemic) [Baclofen (R,S)] | 0.219 ± 0.017
CC(C)[N+](C)(CCC(C(N)=O)(c1ccccc1)c1ccccc1)C(C)C [Isopropamide iodide] | 0.211 ± 0.025
CC(C)CC(N(C)C)C1(c2ccc(Cl)cc2)CCC1 (stereo not given) [Sibutramine HCl] | 0.161 ± 0.014

same assay, conditions: arabinose induction (level): Low; compound 0.1 mM; raw OD600 reference: median of DMSO wells 0.227, cell-free background 0.041

SMILES | growth
O=P1(N(CCCl)CCCl)NCCCO1 (stereo not given) [Cyclophosphamide] | 0.216 ± 0.029
CCC(=O)O[C@H]1CC[C@H]2[C@@H]3CCC4=CC(=O)CC[C@]4(C)[C@H]3CC[C@]12C [Testosterone propionate] | 0.189 ± 0.002
C#C[C@]1(O)CC[C@H]2[C@@H]3CCC4=CC(=O)CC[C@]4(C)[C@H]3CC[C@@]21C [Ethisterone] | 0.219 ± 0.02
C=C1CC[C@@]2(O)[C@H]3Cc4ccc(O)c5c4[C@@]2(CCN3CC2CC2)[C@H]1O5 [Nalmefene hydrochloride] | 0.226 ± 0.027
CN1C[C@H](C(=O)N[C@]2(C)O[C@@]3(O)[C@@H]4CCCN4C(=O)[C@H](Cc4ccccc4)N3C2=O)C[C@@H]2c3cccc4[nH]cc(c34)C[C@H]21 [Dihydroergotamine tartrate] | 0.161 ± 0.014
C=CC[C@]1(O)CC[C@H]2[C@@H]3CCC4=CC(=O)CCC4=C3C=C[C@@]21C [Altrenogest] | 0.162 ± 0.006
C[N+]1(C)CCOC(O)(c2ccc(-c3ccc(C4(O)C[N+](C)(C)CCO4)cc3)cc2)C1 (stereo not given) [Hemicholinium bromide] | 0.217 ± 0.021
C[C@]12CC[C@@H](O)C[C@@H]1CC[C@@H]1[C@@H]2CC[C@]2(C)C(=O)CC[C@@H]12 [Androsterone] | 0.138 ± 0.011
CC(C)C[C@H](CN)CC(=O)O [Pregabalin] | 0.231 ± 0.07
S=C(NC1CCCCC1)N1CCC(c2cnc[nH]2)CC1 [Thioperamide maleate] | 0.21 ± 0.008
CC[C@@]1([C@@H]2O[C@@H]([C@H]3O[C@@](O)(CO)[C@H](C)C[C@@H]3C)C[C@@H]2C)CC[C@H]([C@]2(C)CC[C@]3(C[C@H](O)[C@@H](C)[C@@H]([C@@H](C)[C@@H](OC)[C@H](C)C(=O)O)O3)O2)O1 [Monensin sodium salt] | 0.167 ± 0.0025
CCN(CC)C(C)C(=O)c1ccccc1 (stereo not given) [Amfepramone hydrochloride] | 0.218 ± 0.021
CN(C)C(=O)Oc1ccc[n+](C)c1 [Pyridostigmine iodide] | 0.221 ± 0.0064
NC(=O)OCCCc1ccccc1 [Phenprobamate] | 0.215 ± 0.024
CC(Cc1ccc(O)cc1)NCC(O)c1cc(O)cc(O)c1 (stereo not given) [Fenoterol hydrobromide] | 0.235 ± 0.05
NCCCNCCSP(=O)(O)O [Amifostine] | 0.209 ± 0.0086
CCN(C)C(=O)Oc1cccc([C@H](C)N(C)C)c1 [Rivastigmine] | 0.281 ± 0.04
NCC(CC(=O)O)c1ccc(Cl)cc1 (racemic) [Baclofen (R,S)] | 0.246 ± 0.04
CC(C)[N+](C)(CCC(C(N)=O)(c1ccccc1)c1ccccc1)C(C)C [Isopropamide iodide] | 0.201 ± 0.0096
CC(C)CC(N(C)C)C1(c2ccc(Cl)cc2)CCC1 (stereo not given) [Sibutramine HCl] | 0.185 ± 0.012
